Assay results taken from PubChem BioAssay AID630 (Emory University Molecular Libraries Screening Center, 2007).
Hit rate of the full screen: of about 88,000 compounds, about 260 (0.3%) were called active.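 Rule for the calls: active = compounds that reduce the energy-transfer binding signal between the protein and its labelled peptide by more than half; inactive = the rest.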 The list comes from a sample in which actives are over-represented; it also holds similar structures and randomly drawn compounds.

target: Mothers against decapentaplegic homolog 3 (Homo sapiens) (UniProt P84022); assay: blockers of Smad3 binding to FoxH1 – biochemical, TR-FRET, primary screen (AID 630); conditions: TR-FRET Smad3/Dy647-FoxH1 peptide binding, europium anti-His; at 25 µM; hits give high values;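 note: 0% = Smad3 plus labelled peptide maximal FRET and 100% = peptide-only background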
Sequence (P84022 whole entry, looked up): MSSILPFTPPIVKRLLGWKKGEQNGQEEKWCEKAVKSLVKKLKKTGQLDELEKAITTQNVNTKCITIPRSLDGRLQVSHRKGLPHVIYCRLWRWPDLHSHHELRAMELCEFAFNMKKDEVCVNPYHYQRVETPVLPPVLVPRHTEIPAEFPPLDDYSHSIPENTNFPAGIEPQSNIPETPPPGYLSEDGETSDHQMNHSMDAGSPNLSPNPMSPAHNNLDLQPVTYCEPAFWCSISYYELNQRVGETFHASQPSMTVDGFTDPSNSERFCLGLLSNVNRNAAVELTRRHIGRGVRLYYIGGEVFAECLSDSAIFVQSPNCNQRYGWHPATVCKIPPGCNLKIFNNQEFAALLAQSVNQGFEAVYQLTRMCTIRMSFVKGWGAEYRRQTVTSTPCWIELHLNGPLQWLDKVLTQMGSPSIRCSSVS

inhibition, active:
CC(C)c1nc2oc3c(N4CCN(C)CC4)ncnc3c2c2c1CCC2 51.1%

inhibition, inactive:
CCn1c(SCC(=O)Nc2ccc(OC)c(OC)c2)nnc1-c1c[nH]c2ccccc12 -6.68%
CCC(CC)C(=O)N1CC(=O)Nc2ccc(Br)cc2C1c1ccccc1 (stereo unspecified) 1.61%
Cc1ccc(SC(=O)COc2ccc(C)c(C)c2)cc1 -5.83%
O=C(c1ccc(O)cc1)c1ccc(C(=O)O)c(C(=O)O)c1 -7.32%
Cc1ccccc1CSCCNC(=O)c1ccc(Cl)c(S(=O)(=O)N2CCOCC2)c1 4.77%
Cc1cc(SCC(=O)c2ccccc2)nc(SCC(=O)c2ccccc2)n1 -1.72%
Cc1cc2nc(SCCN3CCOCC3)[nH]c2cc1C 2.4%
O=C(NC1CCC(O)CC1)c1ccc(S(=O)(=O)NCc2ccco2)cc1 (stereo unspecified) 1.61%
COc1ccc(C(=O)OCC(=O)NCC2CCCCC2)cc1S(=O)(=O)N1CCCc2ccccc21 0.19%
COc1ccc(C2(CNC(=O)C(c3ccccc3)c3ccccc3)CCOCC2)cc1OC 3.2%
COC(=O)C1=C(C(=O)c2ccc(C)cc2)C(c2ccccc2)n2nnnc2N1 (stereo unspecified) -4.2%
CC(=O)C1=C(C)NC(=O)NC1c1cc(Br)ccc1OCC#N (stereo unspecified) 5.31%
NC1=NC(=O)C2(COC(c3ccccc3Cl)OC2)S1 (stereo unspecified) 8.22%
Cc1cc(C)c(S(=O)(=O)N2C=CC(C(F)(F)F)=NCC2)c(C)c1 -6.95%
CC(C)(C)NC(=O)CN(Cc1cccs1)C(=O)CNS(=O)(=O)c1ccccc1 -8.34%
O=C(O)CCCCc1nc2ccccc2s1 -2.94%
O=C(Nc1ccc2c(c1)OCCO2)C(c1ccc(F)cc1)N1CCCCC1 (stereo unspecified) -0.28%
CCN1CCN(c2ncnc3c2oc2nc(C)c4c(c23)CC(C)(C)OC4)CC1 -8.93%
CCOc1ccc(C(O)Cc2nc3ccccc3n2C)cc1 (stereo unspecified) 3.1%
Cc1cc(C)cc(N(CC(=O)N2CC=C(c3ccccc3)CC2)S(=O)(=O)c2c(C)noc2C)c1 -9.86%
CC1(C)C2CCC13CS(=O)(=O)NC3C2 (stereo unspecified) 7.24%
O=C(NCCCCCCNC(=O)NCc1ccco1)NCc1ccco1 10.3%
O=C(c1cccc(N2CCCC2=O)c1)N1CCOCC1 -6%
Cc1ccccc1-n1c(C)cc(/C=C2\NC(=O)NC2=O)c1C 10.8%
O=S1(=O)C=C(SCCN2CCCC2)c2ccccc21 17.4%
COc1ccc(S(=O)(=O)Nc2ccc(F)cc2)c(C)c1C -18.5%
CCCCN1C(=O)CC(N2CCOCC2)C1=O (stereo unspecified) -0.67%
CC(NC(=O)C1CCC(CNc2c(N3CCOCC3)c(=O)c2=O)CC1)c1ccccc1 (stereo unspecified) -2.58%
Cc1cccc(C)c1NC(=O)CSc1nnc(-c2ccccc2)n1Cc1ccc2c(c1)OCO2 14.3%
Cc1ccc(NC(=O)CSCC(=O)N2CCOCC2)cc1 8.2%
COc1cc(N2CCCC2)c(OC)cc1/C=C(/C#N)c1cccc(Br)c1 0.41%
O=C(CSCc1ccccc1)N1CCc2ccccc21 -1.3%
COC(=O)c1nc(NC(=O)c2ccccc2)n[nH]1 1.94%
CC(C)C(c1nnnn1CCc1ccccc1)N1CCN(C(=O)c2ccco2)CC1 (stereo unspecified) -1.2%
COc1ccc(-c2nn(-c3ccccc3)cc2C(=O)Nc2nccs2)cc1OC -5%
CC(C)OC(=O)c1c(NC(=O)c2ccco2)sc2c1CCCC2 -1.98%
COC(=O)C1=C(C)Nc2ncnn2C1c1cccnc1 (stereo unspecified) -10.7%
CCc1c(O)cc2n(c1=O)-c1ccccc1C2(C)C 7.56%
CCCNC(=O)N1CCN(C(=O)NCCC)CC1 0.05%
COC(=O)c1cc(NC(=O)CC2C(=O)NCCN2C(=O)c2ccc(F)cc2)cc(C(=O)OC)c1 (stereo unspecified) -2.76%
CC1=CC(=O)C=CC1(C)C(Cl)(Cl)Cl (stereo unspecified) -10.9%
COc1cccc(-n2c(Cc3cc(=O)[nH]c(=O)[nH]3)nnc2SCC(=O)Nc2ccccc2)c1 4.97%
COc1ccc(NC(=O)C(CC(C)C)NS(=O)(=O)c2ccc3c(c2)CCN3C(C)=O)cc1OC (stereo unspecified) 2.09%
CCc1cccc(C)c1N(C(=O)Cn1c(CO)nc2ccccc21)C(C)COC (stereo unspecified) -3.83%
Cn1nc(-c2ccccc2)c(CSc2cccc(Cl)c2)c1Cl -0.19%
Cn1cnc([N+](=O)[O-])c1Nc1ccccc1O -0.46%
COC(=O)c1ccc(Cc2ccccc2)o1 6.44%
CCCCOc1ccc(N(CC(=O)NCC2CCCO2)C(=O)CCC(=O)Nc2cc(C)ccn2)cc1 (stereo unspecified) 2.38%
O=C(N/N=C/c1ccc(O)cc1)/C(=C/c1ccc([N+](=O)[O-])cc1)NC(=O)c1ccccc1 -3.81%
C=CCO/N=C(\C)c1c(O)c(C)c(-c2ccccc2)n(-c2ccccc2)c1=O 0.29%
CC(=NCc1ccco1)c1c(C(F)(F)F)[nH]n(-c2nc3ccccc3s2)c1=O 3.18%
COc1ccccc1CNS(=O)(=O)c1ccc(C)cc1 9.13%
Cc1oc(-c2ccccc2Cl)[n+]([O-])c1C 2.52%
Cc1ccc(C2NC(=S)NC3=C2N2CCC3CC2)cc1 (stereo unspecified) 2.12%
OCCNc1nc2ccccc2[nH]1 3.77%
Cc1ccc(-c2noc(CSc3nnc(-c4cccs4)n3C)n2)cc1 -3.4%
Cc1ccc(-n2ccc(=O)c(C(=O)O)n2)cc1 0.02%
CCOc1ccc(CN(Cc2ccco2)S(=O)(=O)c2ccc(-n3cnnn3)c(OC)c2)cc1 -8.78%
Cc1cc(Cl)c(S(=O)(=O)N(C)C)cc1OCC(N)=O -1.09%
COc1cc(OC)c(-n2c(C)cc(C=O)c2C)cc1Cl 2.99%
